Records with an inconclusive call do not appear. Active and inactive are the calls of the source. Rule for the calls: active = hit-call score of the fitted dose curve at least 0.9, where 1 is the maximum; inconclusive = response in the unintended direction; inactive = score below 0.9.
assay: ACEA_AR_agonist_AUC_viability: ACEA Biosciences xCELLigence Real-Time Cell Analysis on Androgen Receptor Agonism for Viability (AID 2283775);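 for AC50: viability read 80 hours after compound addition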
Summary of the method: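 Viability endpoint from xCELLigence impedance in 22Rv1 prostate cells at 80 h. Eight-point series, 100 uM maximum final.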

Compound | AC50 | outcome
COC(=O)NC(=S)Nc1ccccc1NC(=S)NC(=O)OC | 18.3 µM (active) | –
CC1(C)CON(Cc2ccccc2Cl)C1=O | – | inactive
CCCN(CC)CC1COC2(CCC(C(C)(C)C)CC2)O1 (stereo not given) | 77.3 µM (active) | –
COCC(=O)N(c1c(C)cccc1C)C(C)C(=O)OC (stereo not given) | – | inactive
CC1(C)CCC(=Cc2ccc(Cl)cc2)C1(O)Cn1cncn1 (stereo not given) | – | inactive
CC(C)(C)C(=O)C(Oc1ccc(Cl)cc1)n1cncn1 (stereo not given) | – | inactive
Nc1cnn(-c2ccccc2)c(=O)c1Cl | – | inactive
Cc1c(COC(=O)[C@@H]2[C@H](/C=C(\Cl)C(F)(F)F)C2(C)C)cccc1-c1ccccc1 | 69.3 µM (active) | –
CCOc1nc(F)cc2nc(S(=O)(=O)Nc3c(Cl)cccc3Cl)nn12 | – | inactive
Clc1nc(Cl)nc(Nc2ccccc2Cl)n1 | – | inactive
COP(=S)(OC)Oc1ccc([N+](=O)[O-])c(C)c1 | 87.3 µM (active) | –
CC(C)C1(C)N=C(c2ncccc2C(=O)O)NC1=O (stereo not given) | – | inactive
COCC(C)N(C(=O)CCl)c1c(C)csc1C (stereo not given) | – | inactive
COP(=O)(OC)O/C(C)=C/C(=O)N(C)C | – | inactive
N#Cc1c(Cl)cccc1Cl | – | inactive
CCOc1nc(C(Cl)(Cl)Cl)ns1 | – | inactive
CCOC(=O)C(C)OC(=O)c1cc(Oc2ccc(C(F)(F)F)cc2Cl)ccc1[N+](=O)[O-] (stereo not given) | 74 µM (active) | –
N#CN=C1SCCN1Cc1ccc(Cl)nc1 | – | inactive

Compound | AC50 | outcome
CCN(CC)C(=O)C(C)Oc1cccc2ccccc12 (stereo not given) | – | inactive
CCC(C)n1c(=O)[nH]c(C)c(Br)c1=O (stereo not given) | – | inactive
C=CCOC(=O)C(C)(C)OC(=O)c1cc(-n2c(=O)cc(C(F)(F)F)n(C)c2=O)ccc1Cl | 50.5 µM (active) | –
Cc1ccc(N=CN(C)C=Nc2ccc(C)cc2C)c(C)c1 | 14.5 µM (active) | –
O=c1n(Cl)c(=O)n(Cl)c(=O)n1Cl | – | inactive
Cc1nc(N(C)C)nc(OC(=O)N(C)C)c1C | – | inactive
COC(=O)c1c(C(F)F)nc(C(F)(F)F)c(C2=NCCS2)c1CC(C)C | – | inactive
O=C1C2CC=CCC2C(=O)N1SC(Cl)(Cl)Cl (stereo not given) | 24.5 µM (active) | –
CN=C=S | – | inactive
CCOP(=S)(OCC)Oc1nc(Cl)n(C(C)C)n1 | – | inactive
COc1cc(OC)nc(NC(=O)NS(=O)(=O)c2ncccc2OCC(F)(F)F)n1 | – | inactive
CC(C)=CC1C(C(=O)OCc2coc(Cc3ccccc3)c2)C1(C)C (stereo not given) | 46 µM (active) | –
CN/C(=N\[N+](=O)[O-])NCc1cnc(Cl)s1 | – | inactive
CC1(C)C(C=C(Cl)Cl)C1C(=O)OC(C#N)c1cccc(Oc2ccccc2)c1 (stereo not given) | 73.1 µM (active) | –
Cn1c(-c2ccccc2)cc(-c2ccccc2)[n+]1C | 28.7 µM (active) | –
CCNP(=S)(OC)O/C(C)=C/C(=O)OC(C)C (stereo not given) | – | inactive
C=C(C)CN(CC)c1c([N+](=O)[O-])cc(C(F)(F)F)cc1[N+](=O)[O-] | 73 µM (active) | –

— PubChem BioAssay (EPA / NIEHS)
